Source: PubChem BioAssay (The Scripps Research Institute Molecular Screening Center)
This is a sample that favours compounds with a hit; in the whole collection about 2.3% have one here.
LEDGF integ inh: blocks HIV-1 LEDGF/p75-dependent DNA integration. TR-FRET IN-LEDGF/p75 DNA integration, Eu/Cy5. inhibition, % at 3.7 µM. actives 0.64% (n = 370,000). AID 743269;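 active = inhibition above the screen-wide mean plus 3 SD, cut at about 13% in these data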;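 note: signal is the Cy5 over europium emission ratio at 671 and 618 nm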
MBD2 inh: blocks human MBD2 binding to methylated DNA | Q9UBB5 | inhibition, % at 4.4 µM | AID 686964 | actives 0.31% (n = 370,000) | TR-FRET, MBD2 binding to methylated oligonucleotide; in the data active = inhibition above about 13%
UHRF1 MBD2 ctr: human UHRF1 methylated DNA binding inhibitors | UHRF1 binding to methylated oligo, TR-FRET | inhibition, % at 4.4 µM | actives 0.75% (n = 370,000); in the data active = inhibition above about 21%;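 note: UHRF1 SRA domain binding a hemimethylated CpG hairpin DNA probe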
PLC-gamma1 inh: PLC-gamma1 (human) inhibition, primary screen. inhibition, % at 12.2 µM. actives 0.84% (n = 370,000). purified PLC-gamma1, fluorogenic substrate, fluorescence. P19174; in the data active = inhibition above about 9.5%
PLCb3 inh: blocks human PLC-beta3 enzyme activity; Purified PLC-beta3, fluorogenic substrate, fluorescence; inhibition, % at 12.2 µM; actives 0.18% (n = 370,000)
PLCgamma1 ctr: inhibits human PLC-gamma1 in PLC-beta3 counter-screen; inhibition, % at 12.3 µM; purified PLC-gamma1, fluorogenic substrate, fluorescence; actives 3.1% (n = 3,300); shares compounds with PLC-gamma1 inh; in the data active = inhibition above about 9.5%
PLCb3 confirm: human PLC-beta3 inhibition, confirmation. shares compounds with PLC-gamma1 inh. purified PLC-beta3, fluorogenic substrate fluorescence. inhibition, % at 12.3 µM. actives 1% (n = 3,300). AID 743261
Large screens that a line does not name were inactive (follow-up assays come after a bar, where shown). Cut-off read from the data, not from the text of the source, unless noted: active = inhibition above about 11%; inactive = the rest.

O=C1C=C(N2CCOCC2)c2cccc3cccc1c23	none
O=C(CCSCc1cccc(Cl)c1)NCCC1=CCCCC1	none
COc1cc(CNC(=O)Nc2nc(C(N)CCc3ccccc3)cs2)cc(OC)c1OC (centres undefined)	none
C[C@H]1[C@@H](OC(=O)NCCc2ccccc2)CC[C@@]23CCCN2C(=O)CCC[C@@H]13	none
CC(C)N(CCO)C(=O)CCc1nnc(Cc2cccc(C(F)(F)F)c2)o1	PLC-gamma1 inh 9.7 | PLCgamma1 ctr inactive | PLCb3 confirm inactive
O=C(Cc1ccccc1)Nc1ccc(N2CCOCC2)cc1N1CCOCC1	PLC-gamma1 inh 15 | PLCgamma1 ctr inactive | PLCb3 confirm inactive
O=C(c1ccc(S(=O)(=O)N2CCCCCC2)cc1)N1CCN(c2ccccc2F)CC1	PLC-gamma1 inh 12.3 | PLCgamma1 ctr inactive | PLCb3 confirm inactive
CC(C)C[C@@H](CO)N1CCN(C)CCC1=O	PLC-gamma1 inh 14 | PLCgamma1 ctr inactive | PLCb3 confirm inactive
COC(=O)c1cc(-c2ccc(F)c(Cl)c2)c(=O)n2c1CCC2	none
COc1ccc(N2CCCN(CC(=O)Nc3ccc(Cl)c(Cl)c3)CC2)cc1	none
CC(=O)Nc1ccc(NC(=O)CCCSc2nc3ccccc3[nH]2)cc1	PLC-gamma1 inh 13 | PLCgamma1 ctr inactive | PLCb3 confirm inactive
CCOc1ccccc1C(=O)NCC(=O)NCCc1ccc(S(N)(=O)=O)cc1	PLC-gamma1 inh 10.0 | PLCgamma1 ctr inactive | PLCb3 confirm inactive
Cc1cc(C)nc(SCc2nnc(SCC(=O)Nc3c(C)cccc3C)o2)n1	PLC-gamma1 inh 11 | PLCgamma1 ctr inactive | PLCb3 confirm inactive
Cc1cc(C(=O)CSc2n[nH]c(-c3ccccc3F)n2)c(C)n1Cc1cccs1	PLC-gamma1 inh 10 | PLCgamma1 ctr inactive | PLCb3 confirm inactive
CC[N+](CC)(CC)CCOc1ccc(/C=C/c2ccccc2)cc1	none
O=C(Nc1cc([N+](=O)[O-])ccc1N1CCOCC1)c1cccs1	none
COc1cccc(S(=O)(=O)N(C)C[C@H]2OCc3cnnn3CCCC(=O)N([C@@H](C)CO)C[C@@H]2C)c1	PLCb3 inh 11.0 | PLCgamma1 ctr inactive | PLCb3 confirm inactive
Cc1ccc(OCCN2CCOCC2)cc1C	none
CN(C)S(=O)(=O)c1cc([N+](=O)[O-])ccc1N1CCCCCC1	PLC-gamma1 inh 10 | PLCgamma1 ctr inactive | PLCb3 confirm inactive
C[C@@H]1C[C@@H]2O[C@H]2CCCCC(=O)Cc2cc(O)cc(O)c2C(=O)O1	none
COc1ccc(CNC(=O)C2(CC3CC(c4ccccc4)=NO3)CCN(C(=O)C3(C)CC3)CC2)cc1 (centres undefined)	PLC-gamma1 inh 11 | PLCgamma1 ctr inactive | PLCb3 confirm inactive
O=C(NCc1ccccc1)C1=C[C@H](c2ccccc2)C[C@H](OCc2ccc(CO)cc2)O1	none
COc1ccc(S[C@]2(C(=O)N3CCN(c4ncccn4)CC3)CC(=O)N(c3ccccc3)[C@@H]2c2ccc(OC)cc2)cc1	none
COC(=O)[C@]1(CNS(=O)(=O)C2CC2)CC(=O)N(C)[C@@H]1c1ccccc1	none
CCCNC(=S)N(Cc1ccccc1)Cc1nc2ccccc2c(=O)[nH]1	PLC-gamma1 inh 20 | PLCgamma1 ctr inactive | PLCb3 confirm inactive
[O-]C1=N/[N+](=C/c2ccccc2)CC1	none
CC(COc1ccc(CC#N)cc1)CN1CCC(C(O)(c2ccccc2)c2ccccc2)CC1 (centres undefined)	none
Cc1ccc2c(c1)C(CS(=O)(=O)NCc1ccccc1)NC2 (centres undefined)	none
COCCCNC(=O)C[C@@H]1C(=O)N2CCCC3=C2[C@@]1(C(=O)OC)CCCC3	none
CC(=O)Nc1cccc(NC(=O)c2cc3ccccc3o2)c1	PLC-gamma1 inh 9.7 | PLCgamma1 ctr inactive | PLCb3 confirm inactive
C#CNC(=O)C1(CC=C)CCNCC1	PLCb3 inh 12 | PLCgamma1 ctr inactive | PLCb3 confirm inactive
